# Measurements as given in PubChem BioAssay (EPA / NIEHS).
# Inconclusive results are not listed. Activity calls are given as the source filed them. How the source made its calls: active means hit-call score of the fitted dose curve at least 0.9, where 1 is the maximum; inconclusive means response in the unintended direction; inactive means score below 0.9.
# Assay: Tanguay_ZF_120hpf_MORT_legacy: (Legacy) Oregon State University Tanguay Lab 120 Hour Post-fertilization zebrafish Assay for Mortality (AID 2283633)
# Summary of the method: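 Single dechorionated Tropical 5D embryos were held with test chemical (0.64% DMSO final) from 6 to 120 hpf at 28C under foil. Deaths at 24 or 120 hpf were recorded as binary calls, analysed for increase over DMSO controls.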
row,SMILES,outcome
1,CCCCCCCCCCCCCCC,inactive
2,Cc1[nH]nc2c1N=C(c1ccccc1Cl)c1cc([N+](=O)[O-])ccc1N2,inactive
3,CCCCCCCCCCCCOS(=O)(=O)O,inactive
4,CN(Cc1cnc2nc(N)nc(N)c2n1)c1ccc(C(=O)N[C@@H](CCC(=O)O)C(=O)O)cc1,inactive
5,CN(C)CCOC(c1ccccc1)c1ccccc1,inactive
6,CS(=O)(=O)c1ccc([C@@H](CC2CCCC2)C(=O)Nc2cnccn2)cc1Cl,inactive
7,O=C1NS(=O)(=O)c2ccccc21,inactive
8,CCC(C)c1ccccc1O (centres undefined),inactive
9,CCCCC=O,inactive
10,CCCCC(CC)C(=O)O (centres undefined),inactive
11,OCC(CO)(CBr)CBr,inactive
12,N=C(N)c1ccc(OCCCCCOc2ccc(C(=N)N)cc2)cc1,inactive
13,CC(=O)Nc1ccc(O)cc1,inactive

# Assay: Tanguay_ZF_120hpf_YSE_legacy: (Legacy) Oregon State University Tanguay Lab 120 Hour Post-fertilization zebrafish Assay for Yolk Sac Edema (AID 2283634);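 on AC50: actives raise the incidence of yolk sac edema above the DMSO baseline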
# Summary of the method: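 Single dechorionated embryos were held in sealed plates at 28C with test chemical (0.64% DMSO final) from 6 hpf until 120 hpf. Edema of the yolk sac was then recorded as a binary endpoint; non-mortality endpoints were skipped for dead embryos.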
SMILES,outcome,AC50
CCCCCCCCCCCCCCC,inactive,–
Cc1[nH]nc2c1N=C(c1ccccc1Cl)c1cc([N+](=O)[O-])ccc1N2,inactive,–
CCCCCCCCCCCCOS(=O)(=O)O,inactive,–
CN(Cc1cnc2nc(N)nc(N)c2n1)c1ccc(C(=O)N[C@@H](CCC(=O)O)C(=O)O)cc1,inactive,–
CN(C)CCOC(c1ccccc1)c1ccccc1,–,15.4 µM (active)
CS(=O)(=O)c1ccc([C@@H](CC2CCCC2)C(=O)Nc2cnccn2)cc1Cl,inactive,–
O=C1NS(=O)(=O)c2ccccc21,inactive,–
CCC(C)c1ccccc1O (centres undefined),inactive,–
CCCCC=O,–,45.3 µM (active)
CCCCC(CC)C(=O)O (centres undefined),inactive,–
OCC(CO)(CBr)CBr,inactive,–
N=C(N)c1ccc(OCCCCCOc2ccc(C(=N)N)cc2)cc1,inactive,–
CC(=O)Nc1ccc(O)cc1,inactive,–

# Assay: Tanguay_ZF_120hpf_AXIS_legacy: (Legacy) Oregon State University Tanguay Lab 120 Hour Post-fertilization zebrafish Assay for Body Axis Malformation (AID 2283635);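 on AC50: potency for an increased fraction of larvae scored with body axis malformation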
# Summary of the method: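 Each dechorionated embryo was exposed alone from 6 hpf, with DMSO at 0.64% (vol/vol) and trimethyltin chloride 5 uM as positive control. Axis malformation was recorded at 120 hpf unless the embryo had died.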
SMILES,outcome,AC50
CCCCCCCCCCCCCCC,inactive,–
Cc1[nH]nc2c1N=C(c1ccccc1Cl)c1cc([N+](=O)[O-])ccc1N2,inactive,–
CCCCCCCCCCCCOS(=O)(=O)O,inactive,–
CN(Cc1cnc2nc(N)nc(N)c2n1)c1ccc(C(=O)N[C@@H](CCC(=O)O)C(=O)O)cc1,inactive,–
CN(C)CCOC(c1ccccc1)c1ccccc1,–,22.3 µM (active)
CS(=O)(=O)c1ccc([C@@H](CC2CCCC2)C(=O)Nc2cnccn2)cc1Cl,inactive,–
O=C1NS(=O)(=O)c2ccccc21,inactive,–
CCC(C)c1ccccc1O (centres undefined),inactive,–
CCCCC=O,inactive,–
CCCCC(CC)C(=O)O (centres undefined),inactive,–
OCC(CO)(CBr)CBr,inactive,–
N=C(N)c1ccc(OCCCCCOc2ccc(C(=N)N)cc2)cc1,inactive,–
CC(=O)Nc1ccc(O)cc1,inactive,–
